A number with no mark means an inactive call. Inconclusive results are not listed. Active and inactive are the calls of the source. Unless noted, calls follow the shape of the full dose curve.

Data on 7 molecules can be found in PubChem BioAssay (Tox21).

The nature of test [1]: Nuclear factor erythroid 2-related factor 2/antioxidant responsive element (Nrf2/ARE) small molecule agonists: qHTS cell viability counter screen in human keratinocytes (AID 1919968; active = well fitted curve in the direction sought with a large enough effect in the repeat runs; an effect the other way counts as inactive or inconclusive; also: nearly all actives have a fitted effect of over 55% in size; also: potency is read from the fitted curve at half-maximal effect). Put shortly:
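Seed 1,500 KeratinoSens cells per well, then incubate 5 h at 37 C/5% CO2. Add compounds in DMSO and incubate 23 h. Add CellTiter-Fluor, wait 1 h and read fluorescence.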
On the technique in general: Quantitative high-throughput screening tests each substance at several concentrations.

The nature of test [2]: Nuclear factor erythroid 2-related factor 2/antioxidant responsive element (Nrf2/ARE) small molecule agonists: luciferase reporter gene qHTS assay in human keratinocytes (AID 1919969; also: nearly all actives have a fitted effect of over 35% in size; also: potency is read from the fitted curve at half-maximal effect). (A reporter such as luciferase makes a cellular process visible.)
For test [3], the target named is Gonadotropin-releasing hormone receptor (Homo sapiens) (UniProt P30968). The experiment in a line: Human gonadotropin-releasing hormone receptor (GnRHR) small molecule agonists, calcium flux assay in GnRHR-HEK293 cells (AID 1920063). Also: nearly all actives have a fitted effect of over 35% in size. In a few lines: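 Cells: HEK293 stably expressing human GnRHR. Steps: overnight (18 h) culture, 1 h calcium dye loading at 37 C, compound addition, kinetic fluorescence read at 480/540 nm. Each compound tested at 15 concentrations in triplicate.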

For test [4], the target named is KiSS-1 receptor (Homo sapiens) (UniProt Q969F8). The experiment in a line: Human kisspeptin (KISS1R) small molecule agonists, calcium flux assay in KISS1R-HEK293 cells (AID 1920064; active = well fitted curve in the direction sought with a large enough effect in the repeat runs; an effect the other way counts as inactive or inconclusive). Put shortly:
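Cells plated and incubated 18 h; dye added, 1 h at 37 C; compounds in DMSO pinned in; signal read at 480/540 nm every second for 3 min. Each compound tested at 15 concentrations in triplicate.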
On the technique in general: A change in cytosolic calcium serves as a functional read-out for many receptors and channels.

Test [5] is described as follows: G protein-coupled receptor (GPCR) small molecule agonists, calcium flux assay: HEK293 wild type cell line counter screen (AID 1920065). Put shortly: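 Counter-screen of the Tox21 10K library for non-specific calcium release: dye-loaded cells received compounds in DMSO and were monitored by kinetic fluorescence (480/540 nm, 3 min). Fifteen concentrations, run in triplicate.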

A short description of test [6]: p53 small molecule agonists, cell-based qHTS assay with rat liver microsomes (AID 1963578). Put shortly:
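p53RE-bla cells, 4,000/well, pre-incubated 5 h, then given compounds plus rat liver microsomes (0.5 mg/mL final) and NADPH (0.5 mg/mL final). Incubation 16 h at 37 C; beta-lactamase reporter read by LiveBLAzer fluorescence after 2 h at room temperature.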

A short description of test [7]: p53 small molecule agonists, cell-based qHTS assay with human liver microsomes: qHTS cell viability counter screen (AID 1963579). Also: nearly all actives have a fitted effect of over 45% in size. Also: potency is read from the fitted curve at half-maximal effect. In a few lines: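 p53RE-bla cells, 4,000/well, dosed 5 hours after plating, with human liver microsomes (0.5 mg/mL final) plus NADPH (0.5 mg/mL final), 16 hours at 37 C. Viability read as CellTiter-Glo luminescence after 30 min at room temperature.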

The nature of test [8]: p53 small molecule agonists, cell-based qHTS assay with rat liver microsomes: qHTS cell viability counter screen (AID 1963580). Also: nearly all actives have a fitted effect of over 45% in size. Also: potency is read from the fitted curve at half-maximal effect. Put shortly: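 Intracellular ATP, by CellTiter-Glo luminescence, defines viability. HCT-116 p53RE-bla cells, 4,000 per well, were compound-treated in the presence of rat liver microsomes and NADPH for 16 h at 37 C.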
Test [9] can be described thus: p53 small molecule agonists, cell-based qHTS assay: qHTS cell viability counter screen (AID 1963581). Also: nearly all actives have a fitted effect of over 45% in size. Also: potency is read from the fitted curve at half-maximal effect. In a few lines: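 Cells: HCT-116 with p53 response element-driven beta-lactamase. Treatment: 16 h, 37 C, compounds in DMSO. Read: CellTiter-Glo luminescence after 30 min RT.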
The nature of test [10]: p53 small molecule agonists, cell-based qHTS assay (AID 1963582; active = well fitted activation curve with a large enough effect in the signal ratio in the repeat runs, not every such curve was filed as active; the % refers to the signal ratio). Put shortly: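 Quantitative HTS in p53RE-bla cells: after a 5 h settling period, compounds delivered in DMSO were left on cells for 16 h at 37 C, and reporter induction was measured as fluorescence following 2 h substrate loading.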
In test [11] the target is 5-hydroxytryptamine receptor 2A (Homo sapiens) (UniProt P28223). The experiment in a line: 5-hydroxytryptamine receptor 2A (HTR2A) small molecule agonists, cell-based qHTS assay (AID 1963587). Also: nearly all actives have a fitted effect of over 30% in size. Put shortly: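 Kinetic calcium-flux fluorescence (2 min, 1 sec intervals) after compound addition in agonist mode. HTR2A-CHO cells were cultured 18 h, then dye-loaded 1 h at 37 C.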

The target in test [12] is Muscarinic acetylcholine receptor M1 (Homo sapiens) (UniProt P11229). The experiment in a line: Cholinergic receptor muscarinic 1 (CHRM1) small molecule antagonists, cell-based qHTS assay (AID 1963588). Also: nearly all actives have a fitted effect of over 40% in size. In a few lines: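 CHRM1-CHO calcium-flux assay, antagonist mode. Cells were seeded 18 h, dye-loaded 1 h at 37 C and given compound for 5 min at RT, then acetylcholine was added at 50nM. FDSS fluorescence was read 3 min; 15 concentrations, three runs.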

For test [13] the target is unchanged. The experiment in a line: Cholinergic receptor muscarinic 1 (CHRM1) small molecule agonists, cell-based qHTS assay (AID 1963589). Also: nearly all actives have a fitted effect of over 35% in size. Put shortly: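 Agonist-mode qHTS in CHO cells stably carrying human muscarinic M1. Intracellular calcium is tracked by fluorescence every second after compound transfer; each compound runs at 15 concentrations in three independent runs.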

The nature of test [14]: cAMP Responsive Elements (CRE) small molecule agonists, cell-based qHTS assay (AID 1963590). In a few lines: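 Agonist mode qHTS in CRE-bla HEK 293T cells: compounds dosed from DMSO for 3 h at 37 C/5% CO2, followed by LiveBLAzer B/G FRET substrate for 2 h at room temperature.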
A short description of test [15]: cAMP Responsive Elements (CRE) small molecule antagonists, cell-based qHTS assay (AID 1963591; active = well fitted inhibition curve with a large enough effect in the signal ratio in the repeat runs, not every such curve was filed as active; the % refers to the signal ratio). Put shortly:
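Antagonist mode: test compounds are co-incubated with the adenylyl cyclase activator NKH477 (0.25 uM final) on CRE-bla HEK293T cells for 3 h at 37 °C, followed by LiveBLAzer substrate loading.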

Test [16] deals with Beta-2 adrenergic receptor (Homo sapiens) (UniProt P07550). Description: Adrenergic beta2 receptor (ADRB2) small molecule antagonists, cell-based qHTS assay (AID 1963592). Also: series mostly up to about 92 µM; nearly all actives have a fitted effect of over 50% in size. In a few lines:
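Cells (CHO, stable ADRB2 overexpression) incubated 18-20hr at 37C; compounds added from DMSO; agonist mix (1nM isoproterenol, 100uM IBMX, 25uM Ro-20-1724) added; 0.5hr RT; d2-cAMP and anti-cAMP-cryptate added; 1hr RT; 665/615 nm read.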

The target in test [17] is D(2) dopamine receptor (Homo sapiens) (UniProt P14416). Description: Dopamine D2 receptor (DRD2) small molecule agonists, cell-based qHTS assay (AID 1963594). Also: nearly all actives have a fitted effect of over 35% in size. Put shortly: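 cAMP accumulation in DRD2-HEK293 cells measured by HTRF after 1 h detection; compounds added 10 min before NKH477 (200nM […]) forskolin-analogue stimulation, 30 min at room temperature, with Ro20-1724 present at 0.1 mM final.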

The target is the same in test [18]. Description: Dopamine D2 receptor (DRD2) small molecule antagonists, cell-based qHTS assay (AID 1963595; active = well fitted inhibition curve with a large enough effect in the signal ratio in the repeat runs, with a control signal flat; the % refers to the signal ratio). Put shortly: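 HTRF cAMP read-out at 665 and 620 nm emission (340 nm excitation). Antagonist mode: compounds were tested against 12 nM quinpirole in DRD2-HEK293 cells, with 200 nM NKH477 raising cAMP and 0.1 mM Ro20-1724 blocking its breakdown.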
The target of test [19] is 5-hydroxytryptamine receptor 2A (Homo sapiens) (UniProt P28223). The experiment in a line: 5-hydroxytryptamine receptor 2A (HTR2A) small molecule antagonists, cell-based qHTS assay (AID 1963586). Also: nearly all actives have a fitted effect of over 45% in size. In a few lines:
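Antagonist-mode intracellular calcium assay: DOI (4 nM) added after 5 min compound pre-incubation at room temperature to dye-loaded HTR2A-CHO cells. Fluorescence followed for 3 min, sampled every second.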

Test [20] deals with Beta-2 adrenergic receptor (Homo sapiens) (UniProt P07550). Description: Adrenergic beta2 receptor (ADRB2) small molecule agonists, cell-based qHTS assay (AID 1963593).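 Also: CHO cells stably overexpressing human ADRB2.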 In a few lines: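 CHO cells stably over-expressing ADRB2 were plated overnight at 37C, then dosed with compounds plus a stimulation mix containing 100uM IBMX and 25uM Ro-20-1724 for 0.5hr at room temperature. cAMP was measured by HTRF competition, 1hr.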
% is scaled to controls: 0 for no effect and ±100 for the full control effect.

D(2) dopamine receptor (Homo sapiens), sequence (P14416 whole entry, looked up): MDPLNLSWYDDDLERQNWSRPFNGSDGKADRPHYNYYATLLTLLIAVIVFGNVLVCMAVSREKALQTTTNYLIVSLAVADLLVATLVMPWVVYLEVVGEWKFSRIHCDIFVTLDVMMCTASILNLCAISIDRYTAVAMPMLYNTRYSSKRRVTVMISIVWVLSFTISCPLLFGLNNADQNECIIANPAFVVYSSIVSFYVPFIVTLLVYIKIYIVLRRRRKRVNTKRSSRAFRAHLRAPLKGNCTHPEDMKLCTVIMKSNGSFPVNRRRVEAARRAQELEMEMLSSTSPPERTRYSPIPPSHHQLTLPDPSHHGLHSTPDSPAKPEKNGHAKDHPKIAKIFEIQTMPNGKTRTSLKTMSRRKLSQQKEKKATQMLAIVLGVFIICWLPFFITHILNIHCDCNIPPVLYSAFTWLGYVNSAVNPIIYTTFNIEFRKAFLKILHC
Muscarinic acetylcholine receptor M1 (Homo sapiens), sequence (P11229 whole entry, looked up): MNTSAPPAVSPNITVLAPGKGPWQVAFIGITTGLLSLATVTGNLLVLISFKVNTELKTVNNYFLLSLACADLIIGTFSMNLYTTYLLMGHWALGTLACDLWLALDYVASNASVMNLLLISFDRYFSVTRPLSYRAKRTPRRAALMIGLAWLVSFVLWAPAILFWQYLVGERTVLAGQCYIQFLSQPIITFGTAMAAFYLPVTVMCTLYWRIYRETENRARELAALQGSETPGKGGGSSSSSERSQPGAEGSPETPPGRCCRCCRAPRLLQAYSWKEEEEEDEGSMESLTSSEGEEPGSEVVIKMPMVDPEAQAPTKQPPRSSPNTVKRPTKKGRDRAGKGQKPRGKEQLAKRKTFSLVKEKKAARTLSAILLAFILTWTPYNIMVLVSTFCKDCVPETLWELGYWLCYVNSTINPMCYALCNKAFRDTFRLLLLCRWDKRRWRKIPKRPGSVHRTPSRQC
5-hydroxytryptamine receptor 2A (Homo sapiens), sequence (P28223 whole entry, looked up): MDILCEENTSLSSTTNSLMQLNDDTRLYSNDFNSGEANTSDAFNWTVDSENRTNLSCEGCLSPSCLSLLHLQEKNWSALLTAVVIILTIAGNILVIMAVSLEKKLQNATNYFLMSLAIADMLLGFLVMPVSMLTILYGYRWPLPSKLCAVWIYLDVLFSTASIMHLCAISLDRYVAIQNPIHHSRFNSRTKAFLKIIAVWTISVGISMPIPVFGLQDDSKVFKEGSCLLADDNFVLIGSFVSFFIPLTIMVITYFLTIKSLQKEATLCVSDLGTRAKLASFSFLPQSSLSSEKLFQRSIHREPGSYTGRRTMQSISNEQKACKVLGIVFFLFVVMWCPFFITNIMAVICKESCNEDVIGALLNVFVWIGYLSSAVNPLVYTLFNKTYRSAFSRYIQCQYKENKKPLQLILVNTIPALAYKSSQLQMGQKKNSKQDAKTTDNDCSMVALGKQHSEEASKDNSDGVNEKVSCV
Beta-2 adrenergic receptor (Homo sapiens), sequence (P07550 whole entry, looked up): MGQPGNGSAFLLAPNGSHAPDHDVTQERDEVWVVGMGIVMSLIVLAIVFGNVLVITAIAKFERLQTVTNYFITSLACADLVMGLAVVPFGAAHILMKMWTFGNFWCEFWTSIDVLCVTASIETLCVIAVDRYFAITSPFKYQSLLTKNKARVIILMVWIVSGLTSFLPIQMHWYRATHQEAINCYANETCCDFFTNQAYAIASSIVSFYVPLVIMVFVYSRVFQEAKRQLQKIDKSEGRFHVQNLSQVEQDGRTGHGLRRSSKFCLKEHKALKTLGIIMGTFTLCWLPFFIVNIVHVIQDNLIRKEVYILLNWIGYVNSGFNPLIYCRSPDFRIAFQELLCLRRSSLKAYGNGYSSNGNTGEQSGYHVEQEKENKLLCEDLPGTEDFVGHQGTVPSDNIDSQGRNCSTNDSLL
Gonadotropin-releasing hormone receptor (Homo sapiens), sequence (P30968 whole entry, looked up): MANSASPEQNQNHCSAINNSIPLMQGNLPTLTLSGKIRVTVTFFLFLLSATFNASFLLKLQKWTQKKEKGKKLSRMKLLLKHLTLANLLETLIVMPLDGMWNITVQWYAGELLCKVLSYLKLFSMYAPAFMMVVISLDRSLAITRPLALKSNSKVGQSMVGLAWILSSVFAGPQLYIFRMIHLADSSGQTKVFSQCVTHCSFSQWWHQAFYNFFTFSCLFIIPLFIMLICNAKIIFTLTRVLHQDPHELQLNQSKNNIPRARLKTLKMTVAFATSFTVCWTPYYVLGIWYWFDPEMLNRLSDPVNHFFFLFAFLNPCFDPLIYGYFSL
KiSS-1 receptor (Homo sapiens), sequence (Q969F8 whole entry, looked up): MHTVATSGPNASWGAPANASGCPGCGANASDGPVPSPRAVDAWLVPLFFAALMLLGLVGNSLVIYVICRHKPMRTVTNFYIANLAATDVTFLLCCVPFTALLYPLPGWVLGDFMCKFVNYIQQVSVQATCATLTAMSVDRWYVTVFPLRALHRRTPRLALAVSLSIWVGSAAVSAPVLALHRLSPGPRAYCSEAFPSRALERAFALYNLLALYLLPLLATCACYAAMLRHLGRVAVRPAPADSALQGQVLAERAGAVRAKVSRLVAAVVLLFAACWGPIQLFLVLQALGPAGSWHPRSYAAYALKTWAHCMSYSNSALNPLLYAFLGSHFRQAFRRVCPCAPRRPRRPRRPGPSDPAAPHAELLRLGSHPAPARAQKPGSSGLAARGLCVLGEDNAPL

As to `CCCc1ccc(OCC(=O)N2CCN(C(=O)COc3ccc(CCC)cc3OC)CC2)c(OC)c1`, the Potency entry in test [1], in test [2], in test [3], in [4], in [5] and in [6] was “inactive” each time. The Potency entry in test [7], in test [8], in [9], in test [10], in [11] and in test [12] was “inactive” throughout. Moreover, the Potency result in test [13], in [14], in test [15], in test [16], in test [17] and in test [18] was “inactive” throughout.

`COCCc1ccc(OCC2CO2)cc1` (stereo not drawn): the Potency result in test [1], in test [2], in test [3], in [4], in test [5] and in [6] was “inactive” each time. Moreover, the Potency entry in test [7], in test [8], in test [9], in [19], in test [11] and in test [12] was “inactive” throughout. The Potency entry in test [13], in test [14], in test [15], in test [16], in [20] and in [18] was “inactive” each time.

`CN(C)c1ccc(N=NS(=O)(=O)O)cc1`: the Potency entry in test [1], in test [3], in test [4], in test [5], in test [6] and in test [7] was “inactive” each time. Moreover, the Potency result in test [8], in [9], in test [19], in [12], in test [13] and in test [17] was “inactive” in each case. In addition, the Potency in test [2] is 25.6 µM (active).

Take `CCCCCCCCCCCCCCCCN(C)C`: the activity change, negative = cytotoxicity in test [1] was 3.36% [at 8.39 µM]; in [7], -6.23% [at 5.99 µM]; in [8] it was 1.34% [at 5.99 µM]; in test [9], 8.26% [at 5.99 µM]. Further, the activity, positive = activation in test [2] was -0.511% [at 8.39 µM]. In addition, in test [3], the activity change is -0.722% [at 5.22 µM, active compounds read high]. Also, the activation is 5.47% [at 6.97 µM] in test [4]; -0.794% [at 5.23 µM] in [5]; -0.0918% [at 5.99 µM] in [6]; 9.5% [at 5.99 µM] in test [10]; 3.51% [at 7.02 µM] in test [11]; 0.295% [at 6.97 µM] in test [13]. Besides, the activation in [14] was -1.13% [at 8.39 µM]; in [17], -3.52% [at 8.39 µM]. Moreover, the results for the activity, negative = inhibition in test [19] and in test [12] were -3.75% [at 5.62 µM] and 5.3% [at 5.58 µM], respectively. Moreover, the activity change, negative = inhibition in test [15] was 1.36% [at 8.39 µM]; in [16], -8.88% [at 8.39 µM]; in test [18], -3.89% [at 8.38 µM].

For `CCCCCCCCCCCCCCCCCCCl`, the activity change, negative = cytotoxicity in [1] is -0.678% [at 8.39 µM]; in test [7], 1.68% [at 5.99 µM]; in test [8] it was 2.02% [at 5.99 µM]; in test [9] it was -9.11% [at 5.99 µM]. Moreover, in test [2], the activity, positive = activation was -2.4% [at 8.39 µM]. Further, the activity change in test [3] is 0.0314% [at 5.22 µM, active compounds read high]. For the same molecule, the activation is 6.45% [at 6.97 µM] in test [4]; 0.281% [at 5.23 µM] in test [5]; 2.88% [at 5.99 µM] in test [6]; -3.59% [at 5.99 µM] in test [10]; -0.0042% [at 7.02 µM] in test [11]; 0.0826% [at 6.97 µM] in [13]. Also, the activation in [14] is 0.946% [at 8.39 µM]; in [17], 0.784% [at 8.39 µM]. For the same molecule, the activity, negative = inhibition is -6.54% [at 5.62 µM] in test [19] and 10% [at 5.58 µM] in test [12]. For the same molecule, the figures for the activity change, negative = inhibition in test [15], in [16] and in [18] were -6.83% [at 8.39 µM], 8.82% [at 8.39 µM] and 3.22% [at 8.38 µM], respectively.

For the molecule `CCN=C1C=CC(=C(c2ccc(N(CC)CC)cc2)c2ccc(N(CC)CC)cc2)c2ccccc21`, the Potency was 19.2 µM (active) in test [1], 22.8 µM (active) in [7], 40.5 µM (active) in test [8] and 36.1 µM (active) in [9]. The Potency entry in [2], in [3], in [4], in [5], in [6] and in test [11] was “inactive” throughout. The Potency entry in [12] and in test [13] was “inactive” in each case.

For the molecule `CCCCOC(=O)c1ccccc1`, the Potency result in [1], in test [2], in test [3], in test [4], in [5] and in [6] was “inactive” in each case. Further, the Potency entry in [7], in test [8], in test [9], in test [10], in test [19] and in [11] was “inactive” in each case. The Potency result in [13], in test [14], in test [15], in [16], in test [20] and in [17] was “inactive” in each case. Moreover, in [18], the Potency result was “inactive”.
